Laboratory results: PubChem BioAssay AID1159580 (chemical genetic matrix, 2015)
Hit rate of the full screen: of about 5,500 compounds, about 2,000 (36%) were called active. About 18% were inconclusive and are not listed. Cut-off read from the data, not from the text of the source: active = normalized growth mostly below about 0.91 (no sharp cut-off); inconclusive = no clear call, values can overlap the other calls; inactive = mostly above about 0.92. This is one part of the list.

Assay: chemical genetic growth profiling, strain panel (AID 1159580);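 note: tested at 20 µM; growth read once vehicle control cultures reached saturation at 30 °C; 1 = growth at the plate median or of vehicle wells; lower values mean less growth of the strain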
Conditions: growth OD

Measured: normalized growth

CC(=O)NS(=O)(=O)c1ccc(N)cc1
inactive: S. cerevisiae deletion strains, locus YJR066W, strain TOR1, active compounds read low 0.931 | S. cerevisiae deletion strains, locus YKL009W, strain mrt4, active compounds read low 0.975 | S. cerevisiae deletion strains, locus YKL068W, active compounds read low 0.989 | S. cerevisiae deletion strains, locus YKL085W, strain MDH1 (second series), active compounds read low 0.982 | S. cerevisiae deletion strains, locus YKL085W, strain MDH1, active compounds read low 0.982 | S. cerevisiae deletion strains, locus YKL160W, strain elf1, active compounds read low 1 | S. cerevisiae deletion strains, locus YKL190W, strain CNB1, active compounds read low 0.997 | S. cerevisiae deletion strains, locus YKR001C, strain vps1, active compounds read low 0.975 | S. cerevisiae deletion strains, locus YKR026C, strain gcn3, active compounds read low 1.01 | S. cerevisiae deletion strains, locus YKR091W, strain srl3, active compounds read low 1.01 | S. cerevisiae deletion strains, locus YLL001W, strain dnm1, active compounds read low 1 | S. cerevisiae deletion strains, locus YLL026W, active compounds read low 1.01 | S. cerevisiae deletion strains, locus YLL041C, strain sdh2, active compounds read low 1.02 | S. cerevisiae deletion strains, locus YLR027C, strain aat2, active compounds read low 1.01 | S. cerevisiae deletion strains, locus YLR039C, strain RIC1, active compounds read low 1 | S. cerevisiae deletion strains, locus YLR058C, strain SHM2, active compounds read low 0.992 | S. cerevisiae deletion strains, locus YLR102C, strain apc9, active compounds read low 0.988 | S. cerevisiae deletion strains, locus YLR113W, strain HOG1, active compounds read low 0.983 | S. cerevisiae deletion strains, locus YLR221C, strain rsa3, active compounds read low 1.01 | S. cerevisiae deletion strains, locus YLR258W, strain gsy2, active compounds read low 1.01 | S. cerevisiae deletion strains, locus YLR262C, strain YPT6 (second series), active compounds read low 1.03 | S. cerevisiae deletion strains, locus YLR262C, strain YPT6, active compounds read low 1 | S. cerevisiae deletion strains, locus YLR268W, strain sec22, active compounds read low 0.945 | S. cerevisiae deletion strains, locus YLR320W, strain mms22, active compounds read low 1.01 | S. cerevisiae deletion strains, locus YLR330W, strain CHS5, active compounds read low 0.993 | S. cerevisiae deletion strains, locus YLR342W, strain FKS1 (second series), active compounds read low 0.992 | S. cerevisiae deletion strains, locus YLR342W, strain FKS1, active compounds read low 1.01 | S. cerevisiae deletion strains, locus YLR357W, strain rsc2, active compounds read low 1.04 | S. cerevisiae deletion strains, locus YLR370C, strain arc18, active compounds read low 1.01 | S. cerevisiae deletion strains, locus YLR371W, strain rom2, active compounds read low 0.98 | S. cerevisiae deletion strains, locus YLR384C, strain iki3, active compounds read low 1.01 | S. cerevisiae deletion strains, locus YLR418C, strain cdc73, active compounds read low 0.968 | S. cerevisiae deletion strains, locus YML016C, strain PPZ1, active compounds read low 0.99 | S. cerevisiae deletion strains, locus YML032C, strain rad52, active compounds read low 0.976 | S. cerevisiae deletion strains, locus YML120C, strain ndi1, active compounds read low 1.01 | S. cerevisiae deletion strains, locus YML124C, strain tub3, active compounds read low 0.977 | S. cerevisiae deletion strains, locus YMR058W, strain fet3, active compounds read low 1.03 | S. cerevisiae deletion strains, locus YMR078C, strain ctf18, active compounds read low 0.985 | S. cerevisiae deletion strains, locus YMR125W, strain sto1, active compounds read low 1 | S. cerevisiae deletion strains, locus YMR129W, active compounds read low 1.01 | S. cerevisiae deletion strains, locus YMR205C, strain PFK2, active compounds read low 1.02 | S. cerevisiae deletion strains, locus YMR223W, strain ubp8, active compounds read low 0.996 | S. cerevisiae deletion strains, locus YMR231W, strain pep5, active compounds read low 1.01 | S. cerevisiae deletion strains, locus YMR307W, strain GAS1, active compounds read low 0.985 | S. cerevisiae deletion strains, locus YNL067W, strain RPL9B, active compounds read low 1 | S. cerevisiae deletion strains, locus YNL071W, strain lat1, active compounds read low 0.999 | S. cerevisiae deletion strains, locus YNL128W, strain TEP1, active compounds read low 0.978 | S. cerevisiae deletion strains, locus YNL183C, strain NPR1, active compounds read low 0.951 | S. cerevisiae deletion strains, locus YNL209W, strain ssb2, active compounds read low 1.03 | S. cerevisiae deletion strains, locus YNL233W, strain BNI4, active compounds read low 0.993 | S. cerevisiae deletion strains, locus YNL248C, strain rpa49, active compounds read low 1.03 | S. cerevisiae deletion strains, locus YNL250W, strain rad50, active compounds read low 0.971 | S. cerevisiae deletion strains, locus YNL271C, strain bni1, active compounds read low 0.973 | S. cerevisiae deletion strains, locus YNL298W, strain CLA4, active compounds read low 0.974 | S. cerevisiae deletion strains, locus YNL307C, strain MCK1, active compounds read low 0.97 | S. cerevisiae deletion strains, locus YNL322C, strain KRE1 (second series), active compounds read low 0.995 | S. cerevisiae deletion strains, locus YNL322C, strain KRE1, active compounds read low 0.992 | S. cerevisiae deletion strains, locus YNR049C, strain mso1, active compounds read low 1.01 | S. cerevisiae deletion strains, locus YNR052C, strain pop2, active compounds read low 0.977 | S. cerevisiae deletion strains, locus YOL006C, strain TOP1, active compounds read low 1.02 | S. cerevisiae deletion strains, locus YOL012C, strain htz1 0.651 | S. cerevisiae deletion strains, locus YOL147C, strain pex11, active compounds read low 0.985 | S. cerevisiae deletion strains, locus YOR001W, strain rrp6, active compounds read low 1.02 | S. cerevisiae deletion strains, locus YOR061W, strain CKA2, active compounds read low 0.989 | S. cerevisiae deletion strains, locus YOR069W, strain VPS5, active compounds read low 0.984 | S. cerevisiae deletion strains, locus YOR070C, strain gyp1, active compounds read low 1.02 | S. cerevisiae deletion strains, locus YOR080W, strain dia2, active compounds read low 1.01 | S. cerevisiae deletion strains, locus YOR083W, strain WHI5, active compounds read low 1 | S. cerevisiae deletion strains, locus YOR106W, strain vam3, active compounds read low 1.02 | S. cerevisiae deletion strains, locus YOR136W, strain idh2, active compounds read low 0.996 | S. cerevisiae deletion strains, locus YOR144C, strain elg1, active compounds read low 0.987 | S. cerevisiae deletion strains, locus YOR184W, strain ser1, active compounds read low 0.989 | S. cerevisiae deletion strains, locus YOR231W, strain MKK1, active compounds read low 0.997 | S. cerevisiae deletion strains, locus YOR265W, strain rbl2, active compounds read low 1.01 | S. cerevisiae deletion strains, locus YOR270C, strain vph1, active compounds read low 1.04 | S. cerevisiae deletion strains, locus YOR290C, strain snf2, active compounds read low 1 | S. cerevisiae deletion strains, locus YOR316C, strain cot1, active compounds read low 0.982 | S. cerevisiae deletion strains, locus YPL051W, strain arl3, active compounds read low 1.02 | S. cerevisiae deletion strains, locus YPL078C, strain atp4, active compounds read low 1.01 | S. cerevisiae deletion strains, locus YPL106C, strain sse1, active compounds read low 1.01 | S. cerevisiae deletion strains, locus YPL240C, strain hsp82, active compounds read low 1.02 | S. cerevisiae deletion strains, locus YPL241C, strain CIN2, active compounds read low 0.995 | S. cerevisiae deletion strains, locus YPL256C, strain CLN2, active compounds read low 1 | S. cerevisiae deletion strains, locus YPR119W, strain clb2, active compounds read low 0.995 | S. cerevisiae deletion strains, locus YPR141C, strain kar3, active compounds read low 0.981 | S. cerevisiae deletion strains, locus YPR163C, strain tif3, active compounds read low 0.982 | S. cerevisiae deletion strains, locus YPR167C, strain met16, active compounds read low 0.982 | S. cerevisiae deletion strains, strain wtn01, active compounds read low 0.969 | S. cerevisiae strains, strain wild type, active compounds read low 1
